Screening results from PubChem BioAssay.
The list is not random: actives were taken first. Their share in the collection is about 1.5%.
Mtb MbtI inh: MbtI salicylate synthase inhibitors, primary screen, biochemical, fluorescence intensity; P9WFX0; 100,000 tested, 0.89% active; purified MbtI enzyme, fluorescence intensity read-out; AID 493033, 2011; inhibition, % (concentration not given with the values); in the data active = inhibition mostly above about 56%, no sharp cut-off; inactive = mostly below about 77%
Mtb MenB inh: M. tuberculosis MenB inhibitors, primary screen, biochemical, absorbance | 1,4-dihydroxy-2-naphthoyl-CoA synthase (Mycobacterium tuberculosis (strain ATCC 25618 / … | MenB enzyme assay, absorbance read-out | inhibition, % (no concentration beside the values) | 100,000 tested, 0.43% active; in the data active = inhibition above about 21%, passing the limit was not always enough
Target sequence (P9WNP5 whole entry, looked up): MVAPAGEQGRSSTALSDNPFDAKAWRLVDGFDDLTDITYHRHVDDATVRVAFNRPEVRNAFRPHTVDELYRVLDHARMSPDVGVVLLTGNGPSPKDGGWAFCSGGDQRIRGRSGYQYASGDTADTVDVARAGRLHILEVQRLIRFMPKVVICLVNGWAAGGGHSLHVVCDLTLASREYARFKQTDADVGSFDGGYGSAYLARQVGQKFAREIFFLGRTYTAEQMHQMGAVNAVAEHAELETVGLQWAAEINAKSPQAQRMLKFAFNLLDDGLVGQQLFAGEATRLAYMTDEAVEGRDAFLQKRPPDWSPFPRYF
AID504770: growth inhibition of E. coli YBA685, primary screen, V. cholerae RctB inhibitors; E. coli YBA685 rctB-dependent plasmid, OD600 growth, 3 h; active compounds read low; z-score (concentration not given with the values); 130,000 tested, 0.27% active; AID 504770, 2011; in the data active = z-score below about -2, passing the limit was not always enough
PV pol inh: poliovirus RdRp elongation inhibitors, primary screen, biochemical, fluorescence polarization, total intensity | AID 588519, 2011 | poliovirus polymerase elongation; active compounds read low | % elongation, % (compound at 16.7 µg/mL) | Genome polyprotein (Poliovirus type 1 (strain Mahoney)), P03300 | 150,000 tested, 0.66% active; in the data active = % elongation below about 90%
An asterisk follows results filed as active; i = inactive; / = not tested or not shown.

SMILES	Mtb MbtI inh	Mtb MenB inh	AID504770	PV pol inh
O=C(O)CCSc1n[nH]c(=S)s1	64	-18	0.3	97
CC1CCCN(CCCNC(=O)c2coc3nc4ccccc4nc23)C1 (stereo not given)	108	-44	1.3	103
COc1ccccc1C(=O)NCC(=O)O	0	35*	-0.3	100
Nc1c2ccccc2nc2ccccc12 (tested in a mixture with another compound)	i	-4	0.1	100
S=C(NCCN1CCOCC1)Nc1ccccc1	-1	-14	-1.9	106
COc1cc(C(=O)OC2CC3CCC(C2)N3)ccc1O (stereo not given)	/	-15	-1	104
CCOc1ccc(NC(=O)CC(=O)Nc2ccc(OCC)cc2)cc1	-1	-5	1.1	97
CCN1CCN(CCC(=O)Nc2ccc(-c3ccccc3)cc2)CC1	14	/	-0.4	100
C1CCC2(CC1)C1=C(CCCC1)Nc1nnnn12	1	32*	0.65	100
CC(C)C(=O)Nc1cccc2nsnc12	/	1	-1.8	103
CN=Cc1cc(-c2ccccc2)n(C)c1S	98*	-144	1.4	101
Cc1nnc(SCc2cccc(C(=O)c3ccccc3)c2)[nH]c1=O	55*	-15	-0.7	100
O=C1C=CC(=O)N1CC1CCCO1 (stereo not given)	62*	/	-0.55	100
Cc1ccc(Nc2nnc(SCc3nc4sc(C(=O)O)c(C)c4c(=O)[nH]3)s2)cc1C	3	-15	-0.35	81*
CN(C)C(=O)CSc1nc2cc(S(=O)(=O)N3CCOCC3)ccc2o1	87*	-11	-1	81*
O=C(O)CC1C(=O)NN=C2c3ccccc3N=CN21 (stereo not given)	26	-20	-0.65	78*
O=C(NCC(c1ccco1)S(=O)(=O)c1ccc(Cl)cc1)c1ccc2c(c1)OCO2 (stereo not given)	-11	-17	-1.2	104
CCOC(=O)c1ccc(NC(=O)Cn2cc(C(=O)CC)c3ccccc32)cc1	-2	-8	0.4	102
O=C1CCCCCN1Cc1n[nH]c(=S)o1	74*	-28	-0.5	82*
COc1ccc(OC)c(CNC(=O)CSc2c3c(nc4cc(Cl)ccc24)CCCC3)c1	/	/	/	74*
O=C(c1cccs1)c1coc2ccc(O)cc12	/	6	0.8	106
O=C1CSC(CS(=O)(=O)Cc2cccc(C(F)(F)F)c2)=N1	/	/	-0.65	/
NC(=O)c1c(NC(=O)/C=C/c2cccs2)sc2c1CCCC2	53*	-43	-0.15	99
Cc1ccc(-c2n[nH]c(=S)n2C)cc1	73	1	1.6	101
CC(C)CN(CC(C)C)C(=O)C1CCCCC1C(=O)O (stereo not given)	7	30*	1.9	102
SMILES	Mtb MbtI inh	Mtb MenB inh	AID504770	PV pol inh
N#CC(C#N)=NNc1ccccc1	8	-406	-3.6*	99
Cc1ccc(-c2noc(CNC(=O)c3ccc(C(C)(C)C)cc3)n2)cc1	/	/	/	106
CC(C)(C)c1ccc(-c2cc3ncc(-c4ccccc4)c(N)n3n2)cc1	19	-11	-2.3*	97
O=C1c2ccccc2-c2onc3ccc(Oc4c(F)c(F)c(F)c(F)c4F)c1c23	-5	3	-2.2*	102
Cn1c(=O)c2c(nc(Sc3nc4ccccc4n3CC(=O)NC3CCCCC3)n2C)n(C)c1=O	/	/	0.7	/
CCc1ccc(NC(=O)N2CC(C)Oc3ccc(C)cc32)cc1 (stereo not given)	/	/	/	103
O=c1c2ccccc2nc2c3ccccc3c(N3CCOCC3)nn12	-15	-18	-1.1	102
Cc1nc(N)[nH]c(=O)c1CCC(C)C	-7	-6	-1.3	105
CC1(C)CCC2=C(O1)c1ccccc1C(=O)C2=O	2	8	/	89*
Cc1ccc(NC(=O)CSC(=N)N)cc1	12	1	-1.6	102
COc1ccc(CCN2COc3ccc4c5c(oc4c3C2)C(=O)c2ccccc2C5=O)cc1OC	2	-13	0.1	98
COC(=O)c1nnn(-c2nonc2N)c1CSC#N	74*	5	-0.05	102
CCN(CC)C(=O)CN1C(=O)COCC1=O	-9	26*	0.05	99
CCc1cccc(NC(=O)/C=C/c2ccco2)c1	78*	2	-1.1	105
Cc1cc(C)nc(S/C=C/C(=O)c2ccc(Cl)cc2)n1	-8	-5	-0.65	108
Cc1cc2nc(N3C(=N)SCC3=O)sc2cc1C	2	-54	0.35	106
O=C1C=CC(=O)N1c1ccc(S(=O)(=O)Nc2ccc(C(F)(F)F)cc2)cc1	98*	-1	0.7	105
COc1ccc(S(=O)(=O)N2CCCCCC2)cc1C(=O)OCC(=O)N1CC(C)OC(C)C1 (stereo not given)	-4	1	1.4	105
COC(=O)C(F)C(=O)OC	-1	11	0.8	88*
CCS(=O)(=O)c1ccc2oc(SCC(=O)N3CC(C)OC(C)C3)nc2c1 (stereo not given)	-10	20	-1.1	106
O=C1N=c2ccccc2=C1c1sc(N2CCCCC2)nc1O	81	-40	0.15	58*
Cc1ccc(-n2c(C)cc(/C=C3\SC(=O)NC3=O)c2C)cc1	-27	39*	0.7	100
O=C1c2ccccc2C(=O)N1CCc1cn2cccnc2n1	/	-12	-3.5	103
O=C(CC(C(=O)N1CCc2ccccc21)C(=O)N1CCc2ccccc21)c1ccccc1	-2	-21	-0.45	105
Cc1c(C(=O)Nc2cccc(F)c2)sc2nc(-c3cc4ccccc4oc3=O)[nH]c(=O)c12	/	/	/	64*
SMILES	Mtb MbtI inh	Mtb MenB inh	AID504770	PV pol inh
Cc1c(P(=S)(N2CCOCC2)N2CCOCC2)cc(C#N)n1C	94*	-7	-0.25	80*
CN1C(=O)CSc2ccc(NC(=O)N3CCC(N4CCCCC4)CC3)cc21	-2	-17	-0.1	105
CC(NC(=O)c1ccc(Cl)cc1)c1ccncc1 (stereo not given)	-8	-12	0.3	102
O=C(Cc1nc2ccccc2s1)c1ccccc1	-8	/	-1.1	72*
O=C1c2ccccc2CC1Sc1nnc(-c2ccco2)c(-c2ccco2)n1 (stereo not given)	97*	5	0.9	99
COc1ccc(C2C(C#N)=C(N)Oc3c2ccc2cccnc32)cc1 (stereo not given)	11	33*	0.9	102
CC(CN1CCCN(C)CC1)c1ccccc1 (stereo not given)	-5	-22	-0.8	102
Cc1cc(NC(=O)CSc2ccccc2)no1	4	32*	-0.45	98
Fc1ccc2nc(NCc3ccccc3)sc2c1	61	-2	-0.6	84*
COC(=O)Cn1c(C(=O)OC)cc2c1ccn2-c1ccc(F)cc1	89	8	0.1	101
CCOc1cc(CNc2ccc(O)cc2)ccc1OCc1ccc(Cl)cc1	/	/	/	80*
CCN(CCC#N)c1ccc(/C=C(\C#N)C(=O)NC(C)C)c(C)c1	18	-494	0.8	125
CCOC(=O)c1c(NC(=O)c2ccc(S(=O)(=O)N(CCOC)CCOC)cc2)sc2c1CC(C)(C)NC2(C)C	/	/	/	83*
CCOC(=O)c1sc(N(C)C(C)=O)nc1C	19	39*	0.8	99
CCN(CC)CCC(=O)c1ccc(F)cc1	/	12	0.8	104
O=C1c2c(O)ccc(O)c2C(=O)c2c(NCCNCCO)ccc(NCCNCCO)c21	-7	0	1.4	-53*
O=S(=O)(/N=c1/cc(-c2ccccc2)ss1)c1ccccc1	/	-2	-0.3	100
CCCCN(Cc1ccccc1)C(=O)C1CCN(Cc2cccc(O)c2)CC1	/	-3	-0.4	103
CCc1nc2sc3c(NCCN4CCOCC4)ncnc3c2c2c1CCCC2	/	/	-0.8	/
